According to PubChem BioAssay (NCI):
The panel holds about 79,000 compounds, 15% with a hit somewhere; the sample as a whole holds those more often. Rule as the data show it: active = growth inhibition above about 70%; inactive = the rest.

Tests used:
[1] = NCI Yeast Anticancer Drug Screen. Data for the rad50 strain (AID 155);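 also: 0% = growth of vehicle-only cultures of the same strain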; conditions: S. cerevisiae rad50 strain growth inhibition; at 50.0 µM; active compounds read high
In short: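 Growth of the mutant yeast was measured after compound exposure and referenced to vehicle-treated cultures.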

[2] = NCI Yeast Anticancer Drug Screen. Data for the mec2-1 strain (AID 157); conditions: S. cerevisiae mec2-1 strain, at 50.0 µM, active compounds read high
In short: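 Growth inhibition is read against vehicle-treated controls after compound exposure of the mec2-1 yeast strain, which is defective in DNA damage repair or cell cycle control.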

[3] = NCI Yeast Anticancer Drug Screen. Data for the sgs1 mgt1 strain (AID 161);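 also: 0% = growth of cultures given vehicle only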; conditions: S. cerevisiae sgs1 mgt1 strain, at 50.0 µM, active compounds read high
In short: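 Growth of a repair-deficient yeast mutant was monitored after compound treatment and expressed as inhibition relative to vehicle-treated cultures.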

[4] = NCI Yeast Anticancer Drug Screen. Data for the cln2 rad14 strain (AID 165);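 also: 0% = growth equal to vehicle treated cultures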; conditions: S. cerevisiae cln2 rad14 strain, at 50.0 µM, active compounds read high
In short: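 Growth inhibition, relative to vehicle-treated controls, is the read-out. The test organism is a yeast strain with defined genetic alterations, cln2 rad14.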

[5] = NCI Yeast Anticancer Drug Screen. Data for the bub3 strain (AID 167); conditions: S. cerevisiae bub3 mutant strain, at 50.0 µM, active compounds read high
In short: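 Whole-cell yeast assay. The mutant strain was incubated with compounds, and growth inhibition was determined by comparison with vehicle-treated cells.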

[6] = NCI Yeast Anticancer Drug Screen. Data for the mlh1 rad18 strain (AID 175); conditions: S. cerevisiae mlh1 rad18 strain growth inhibition; at 50.0 µM; active compounds read high
In short: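 Cells of a genetically altered yeast strain, deficient in DNA damage repair, were treated with compound. Their growth was then compared with that of vehicle-treated cultures to give inhibition.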

Measured: growth inhibition

CCCCCCOC(=O)C[n+]1ccc(C(N)=O)cc1
inactive: [1] 2.45% | [2] 17.1% | [3] -15.2% | [4] -14.8% | [5] -18.8% | [6] -1.9%

COC(=O)c1ccc2cc1Nc1c(C#N)cnc(=S)n1-2
inactive: [1] -2.3% | [2] 13.4% | [3] 11.2% | [4] 23.1% | [5] 14.5% | [6] 18.1%

CCC(C)C1CCCCC1 (stereo unspecified)
inactive: [1] -13% | [2] -15.9% | [3] -3.35% | [4] 3.85% | [5] -12.8% | [6] 0.75%

C[N+]1(C)CCCC(O)(C(=O)c2ccccc2)C1 (stereo unspecified)
inactive: [1] -5.2% | [2] -10.3% | [3] -14.3% | [4] 6.6% | [5] -2.4% | [6] 17.1%

CCOC(=O)c1cnc2cc(C)cc(C)c2c1Nc1ccc2c(c1)OCO2
inactive: [1] -8.15% | [2] -4.65% | [3] -12.3% | [4] -36% | [5] 5.45% | [6] -2.9%

CC(=O)Nc1ccc(C2CC(c3ccc([N+](=O)[O-])cc3)=Nc3ccccc3S2)cc1 (stereo unspecified)
inactive: [1] 32.8% | [2] 24.6% | [3] 34.1% | [4] 17.6% | [5] 13.9% | [6] 49.9%

CC(C)(O)CCC(O)C(C)(O)C1CCC2(O)C3=CC(=O)C4(O)CC(O)C(O)CC4(C)C3CCC12C (stereo unspecified) (tested in a mixture with another compound)
inactive: [1] -5.3% | [2] -17.9% | [3] 6.15% | [4] -12.2% | [5] -17.4% | [6] -47.7%

COc1cc2c(c3c1c(=O)c1ccccc1n3C)C=CC(C)(C)O2
inactive: [1] 10.9% | [2] -13.9% | [3] 22.7% | [4] 11.2% | [5] 4.75% | [6] 9.9%

CC(=O)NCCc1[nH]cnc1N=Nc1ccc(Br)cc1
inactive: [1] 0.95% | [2] 39.4% | [3] 14.7% | [4] -6.15% | [5] 52.1% | [6] 27.3%

Nc1[nH]c(=O)nc2snnc12
inactive: [1] 2.35% | [2] -2.3% | [3] 14.9% | [4] 16.3% | [5] 6.1% | [6] -57.9%

CN1CC(=O)N2CCCCC2C(c2ccccc2)C1 (stereo unspecified)
inactive: [1] -4.85% | [2] 2.85% | [3] -0.25% | [4] -34.7% | [5] -9.35% | [6] -1.25%

CN1N=C2c3ccccc3OC(c3ccccc3)[C@H]2C1c1ccccc1 (stereo partly specified)
inactive: [1] -46.8% | [2] -47.2% | [3] -40.2% | [4] -3.8% | [5] -61.4% | [6] -41.7%

COc1ccc(C(C#N)Cc2ccccc2)c([N+](=O)[O-])c1 (stereo unspecified)
inactive: [1] 17.6% | [2] -5.75% | [3] 4.8% | [4] -34.2% | [5] 0.45% | [6] 16.4%

CC(C)C(=O)C(C)(C)CCc1ccccn1
inactive: [1] -23.4% | [2] -24.8% | [3] -28.6% | [4] -15.8% | [5] -12.2% | [6] -8.35%

CC[O-].Cc1ccc2cccc([O-])c2n1.Cc1ccc2cccc([O-])c2n1.Cc1ccc2cccc([O-])c2n1.[Ti+4]
inactive: [1] -18.1% | [2] -5.75% | [3] -1.5% | [4] 20% | [5] -1.25% | [6] 4.3%

COc1ccc2nc3ccccc3c(NCCCN(C)C)c2c1
inactive: [1] 33.7% | [2] 41.1% | [3] 36.5% | [4] 60.1% | [5] 6.65% | [6] 12.3%

O=C1c2c(F)c(F)c(F)c(F)c2SC2=Nc3cccc4cccc(c34)N12
inactive: [1] -17.5% | [2] -3.8% | [3] -37.3% | [4] -14.5% | [5] -4.25% | [6] -37.8%

NC(=O)C1CCCN1C(=O)C(Cc1cnc[nH]1)NC(=O)C1CCCC1 (stereo unspecified)
inactive: [1] -46.4% | [2] -1.6% | [3] -1.65% | [4] 8.1% | [5] 7.05% | [6] -8.35%

CCNCCN(CC)CC
inactive: [1] -12.7% | [2] -5.75% | [3] -21.1% | [4] 6.1% | [5] 0% | [6] -17.4%

COc1ccccc1CCCO
inactive: [1] -1.8% | [2] 1.2% | [3] 1.55% | [4] 11.2% | [5] 10.1% | [6] -3.1%

C=CCCCCCCCCCCCCCCCCCC
inactive: [1] -3.55% | [2] -3.8% | [3] 2.8% | [4] 5.9% | [5] -5.3% | [6] 6.2%

COc1ccccc1N1C(=O)/C(=N\OC(=O)c2c(-c3c(Cl)cccc3Cl)noc2C)SC1=S
inactive: [1] -13.9% | [2] -26.6% | [3] -19.5% | [4] 11% | [5] -34.8% | [6] -0.2%

CC(=O)OCC(=O)c1ccccc1
inactive: [1] -10.8% | [2] 6.65% | [3] -3.8% | [4] -4.15% | [5] 30.5% | [6] -13.6%

Clc1ccc2cc(Cl)c3ccccc3c2c1
inactive: [1] -17.4% | [2] -24.4% | [3] -16.4% | [4] -20.9% | [5] 4.25% | [6] -0.05%

N#Cc1ccc(N=NN2CCOC2)cc1
inactive: [1] 20.6% | [2] 11.4% | [3] -0.7% | [4] 7.7% | [5] 23% | [6] 44.9%

C=CCOCC(O)CO (stereo unspecified)
inactive: [1] 32.5% | [2] -3.9% | [3] 29.8% | [4] 16.8% | [5] 10.1% | [6] 28.1%

CC1OC(OC2C(O)C(OCCc3ccc(O)c(O)c3)OC(CO)C2OC(=O)/C=C/c2ccc(O)c(O)c2)C(O)C(O)C1O (stereo unspecified)
inactive: [1] 4.75% | [2] -9.8% | [3] -3% | [4] 8.25% | [5] -2.7% | [6] 20.8%

O=C(c1ccccc1)c1oc(CO)cc(=O)c1O
inactive: [1] -1% | [2] -12% | [3] -4.35% | [4] -48.1% | [5] -3.9% | [6] -16.1%

O=C(NC(CO)C(=O)O)c1ccccc1 (stereo unspecified)
inactive: [1] 6.65% | [2] -14.2% | [3] -14.5% | [4] -44.5% | [5] -18.9% | [6] -12.9%

CCCCNC(=O)Nc1cccc(C)c1C
inactive: [1] -4.2% | [2] -7.9% | [3] 0.75% | [4] -25.8% | [5] 0.55% | [6] 6.35%

O=C(Cn1c(=O)oc2ccc(C(=O)c3ccccc3Cl)cc21)c1ccc([N+](=O)[O-])cc1
inactive: [1] -27.6% | [2] -28.3% | [3] 13% | [4] -8.45% | [5] -2.25% | [6] -2.65%

O=C(O)CNc1ccc(C(=O)O)cc1
inactive: [1] -20.9% | [2] -10.1% | [3] -11.3% | [4] 41.1% | [5] -51.7% | [6] -11.7%

CC(=O)OCc1cccc(O)c1C(=O)CCC=C(C)C
inactive: [1] -4.4% | [2] -17.1% | [3] 8.15% | [4] -10.9% | [5] -6.7% | [6] -63.5%

CC1=C(C)CC2(CC1)C(=O)C1(CCC(C)=C(C)C1)C2=O (stereo unspecified)
inactive: [1] 25.2% | [2] 0.7% | [3] -2.8% | [4] 14.1% | [5] 17% | [6] 15.6%

CN(C)N=Nc1ccc(Cl)cc1C(=O)O
inactive: [1] 14.8% | [2] 12.3% | [3] 20.7% | [4] 2.2% | [5] 17.9% | [6] 41%

CCCCC1CCC2CCCCC2C1 (stereo unspecified)
inactive: [1] 3.4% | [2] -2.5% | [3] -8.05% | [4] -18.1% | [5] -11.2% | [6] 8%

CNS(=O)(=O)c1ccc(N)cc1
inactive: [1] -2.9% | [2] -5.6% | [3] 2.8% | [4] -27.2% | [5] 3.15% | [6] 2.9%

CCC1COS(=O)(=O)CS(=O)(=O)O1 (stereo unspecified)
inactive: [1] -27.6% | [2] -16.2% | [3] -3.35% | [4] -40.9% | [5] 11.8% | [6] 3.1%

N#CN1CC[C@@H]2CC3(CCC2C1)OCCO3 (stereo partly specified)
inactive: [1] 17.6% | [2] 4.3% | [3] 0.3% | [4] -4.45% | [5] -18.4% | [6] 1.5%

C/C=C(\C)C(=O)OCC1CC[N+](C)([O-])C1 (stereo unspecified)
inactive: [1] -23.8% | [2] -8% | [3] -6.7% | [4] -57.9% | [5] 5% | [6] -15.3%

CCOC(=O)NC(CC)c1ccc2oc3ccccc3c2c1 (stereo unspecified)
inactive: [1] -10.5% | [2] 1.9% | [3] 20.4% | [4] -4.15% | [5] 32% | [6] -15.3%
